PubChem BioAssay (EPA / NIEHS)
Active and inactive are the calls of the source. How the source made its calls: active means hit-call score of the fitted dose curve at least 0.9, where 1 is the maximum; inactive means score below 0.9.

What was measured:
[1] = target: Bile acid receptor (Homo sapiens) (UniProt Q96RI1); assay: ATG_IR1_CIS: Attagene CIS-FACTORIAL HepG2 Assay for human Nuclear Receptor Subfamily 1 Group H Member 4 (NR1H4), IR1 submotif (AID 2282946); settings: IR1 reporter transcription, actives raise or lower the signal
Method in brief: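 HepG2 cells transiently transfected with multiple cis-promoter-driven reporter units to measure endogenous transcription factor activity; 24 h exposure. Reporter mRNA read by RT-PCR, FAM labelling, HpaI digestion and capillary electrophoresis. Bidirectional fit versus DMSO.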

[2] = ATG_GRE_CIS: Attagene CIS-FACTORIAL HepG2 Assay for human Glucocorticoid Response Elements (GRE) (AID 2282947); settings: HepG2 GRE cis-reporter, Attagene multiplex mRNA; actives raise or lower the signal
Method in brief: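 Transiently transfected HepG2 cells carrying GRE cis-reporter units (endogenous TF activity) dosed 24 h; reporter mRNA quantified by RT-PCR, 6-FAM labelling, HpaI digestion and capillary electrophoresis. Bidirectional fit versus DMSO baseline.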

[3] = ATG_ISRE_CIS: Attagene CIS-FACTORIAL HepG2 Assay for human Interferon Regulatory Factor 1 (IRF1) binding to an Interferon-Stimulated Response Element (ISRE) (AID 2282948); settings: HepG2 ISRE cis-reporter (Attagene), mRNA transcription readout; actives raise or lower the signal
Method in brief: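 Cell-based cis-reporter assay; HepG2; 24 h exposure; reporter mRNA by RT-PCR plus capillary electrophoresis fluorescence; activity in either direction scored relative to DMSO.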

[4] = ATG_M_32_CIS: Attagene CIS-FACTORIAL HepG2 Assay for M32 Transcription Factor (Internal Marker) (AID 2282949); settings: HepG2 Attagene cis-factorial M32 reporter, mRNA; actives raise or lower the signal;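 further: background control marker of the multiplexed CIS panel rather than a real target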
Method in brief: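 Fluorescent capillary electrophoresis peaks of HpaI-digested, FAM-labelled RT-PCR reporter products give the signal. Source: transiently transfected human liver HepG2 cells, 24 h after chemical dosing; bidirectional fitting against DMSO.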

[5] = ATG_M_06_CIS: Attagene CIS-FACTORIAL HepG2 Assay for M06 Transcription Factor (Internal Marker) (AID 2282950); settings: HepG2 Attagene CIS-FACTORIAL M06 internal marker reporter; actives raise or lower the signal
Method in brief: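 HepG2 liver cells, 24 h exposure. Reporter transcripts from transfected cis-element constructs quantified by RT-PCR/capillary electrophoresis fluorescence. Bidirectional curve fit against DMSO.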

[6] = target: Hypoxia-inducible factor 1-alpha (Homo sapiens) (UniProt Q16665); assay: ATG_HIF1a_CIS: Attagene CIS-FACTORIAL HepG2 Assay for human Hypoxia Inducible Factor 1 (HIF1A) (AID 2282951); settings: HepG2 Attagene cis-factorial HIF1a reporter transcription; actives raise or lower the signal
Method in brief: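 HepG2, transient cis-reporter library, 24 h dosing. RNA → RT (oligo dT) → PCR → 6-FAM primer extension → HpaI → CE. Bidirectional curve fit vs DMSO.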

[7] = target: Hepatocyte nuclear factor 6 (Homo sapiens) (UniProt Q9UBC0); assay: ATG_HNF6_CIS: Attagene CIS-FACTORIAL HepG2 Assay for human Hepatocyte Nuclear Factor 6 (HNF6) (AID 2282952); settings: HepG2 Attagene cis-factorial HNF6 reporter transcription; actives raise or lower the signal
Method in brief: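 Multiplexed mRNA reporter assay in transfected HepG2; 24 h dosing; RT-PCR plus capillary electrophoresis fluorescence; DMSO-referenced bidirectional curve fitting.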

[8] = target: Heat shock factor protein 1 (Homo sapiens) (UniProt Q00613); assay: ATG_HSE_CIS: Attagene CIS-FACTORIAL HepG2 Assay for human Heat Shock Transcription Factor 1 (HSE) (AID 2282953); settings: HepG2 HSE cis-reporter, Attagene RNA transcription; actives raise or lower the signal
Method in brief: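 Endogenous transcription factor activity captured via cis-promoter reporter units transfected into HepG2; treatment lasted 24 h. Fluorescence intensity of reporter fragments analysed with bidirectional curve fitting, DMSO baseline.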

[9] = ATG_MRE_CIS: Attagene CIS-FACTORIAL HepG2 Assay for human Metal Responsive Element (MRE) (AID 2282954); settings: HepG2 MRE cis-reporter transcription, Attagene multiplex; actives raise or lower the signal
Method in brief: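 HepG2 cells transiently transfected with cis-element-driven reporter units; mRNA measured 24 h after dosing. Reporter transcripts quantified by RT-PCR, FAM labelling, HpaI digestion and capillary electrophoresis; bidirectional fit versus DMSO.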

[10] = ATG_PBREM_CIS: Attagene CIS-FACTORIAL HepG2 Assay for human Phenobarbital-responsive Enhancer Module (PBREM) (AID 2282955); settings: HepG2 PBREM cis-reporter, Attagene multiplexed transcription; actives raise or lower the signal
Method in brief: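 HepG2, transient MRTU transfection, 24 h dosing; RNA → oligo(dT) RT → PCR → 6-FAM extension → HpaI → CE. Bidirectional fit vs DMSO.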

Measured: AC50

Chain of Hypoxia-inducible factor 1-alpha (Homo sapiens) (Q16665 whole entry, looked up): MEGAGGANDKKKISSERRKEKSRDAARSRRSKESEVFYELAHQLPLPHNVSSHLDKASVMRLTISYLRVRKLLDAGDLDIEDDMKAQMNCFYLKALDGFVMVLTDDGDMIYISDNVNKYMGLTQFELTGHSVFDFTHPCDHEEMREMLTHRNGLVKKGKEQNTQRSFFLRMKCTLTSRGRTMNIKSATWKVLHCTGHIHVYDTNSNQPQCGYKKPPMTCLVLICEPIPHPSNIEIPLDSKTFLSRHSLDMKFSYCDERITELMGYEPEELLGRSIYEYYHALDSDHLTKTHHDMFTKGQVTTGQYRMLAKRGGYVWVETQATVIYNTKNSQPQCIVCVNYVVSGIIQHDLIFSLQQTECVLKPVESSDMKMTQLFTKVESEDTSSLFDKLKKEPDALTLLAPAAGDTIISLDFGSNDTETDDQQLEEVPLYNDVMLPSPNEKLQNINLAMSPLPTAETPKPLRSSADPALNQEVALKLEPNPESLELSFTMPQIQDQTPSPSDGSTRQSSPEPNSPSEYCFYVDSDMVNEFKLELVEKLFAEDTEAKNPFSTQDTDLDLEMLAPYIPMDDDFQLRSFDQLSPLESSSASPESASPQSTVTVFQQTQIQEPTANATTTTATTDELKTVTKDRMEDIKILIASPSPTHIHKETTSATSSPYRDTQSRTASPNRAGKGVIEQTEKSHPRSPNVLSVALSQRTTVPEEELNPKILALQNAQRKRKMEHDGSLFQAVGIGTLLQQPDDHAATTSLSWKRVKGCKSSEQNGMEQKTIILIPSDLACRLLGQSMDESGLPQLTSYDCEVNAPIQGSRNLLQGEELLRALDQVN
Chain of Heat shock factor protein 1 (Homo sapiens) (Q00613 whole entry, looked up, the tested form may be a part): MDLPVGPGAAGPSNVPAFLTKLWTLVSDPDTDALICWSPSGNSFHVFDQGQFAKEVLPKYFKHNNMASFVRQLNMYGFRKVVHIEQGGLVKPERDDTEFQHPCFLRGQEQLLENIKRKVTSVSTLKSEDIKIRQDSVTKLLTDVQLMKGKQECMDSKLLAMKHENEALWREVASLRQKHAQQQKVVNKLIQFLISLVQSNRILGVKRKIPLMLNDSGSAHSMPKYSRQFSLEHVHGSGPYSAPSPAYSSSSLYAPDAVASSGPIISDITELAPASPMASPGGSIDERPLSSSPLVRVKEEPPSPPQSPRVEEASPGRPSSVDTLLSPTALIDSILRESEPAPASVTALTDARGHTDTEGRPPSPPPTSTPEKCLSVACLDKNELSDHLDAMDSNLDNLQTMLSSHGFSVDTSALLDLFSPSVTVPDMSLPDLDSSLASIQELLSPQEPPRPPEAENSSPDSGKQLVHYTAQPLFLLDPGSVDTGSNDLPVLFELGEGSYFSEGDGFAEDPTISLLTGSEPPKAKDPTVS
Chain of Bile acid receptor (Homo sapiens) (Q96RI1 whole entry, looked up): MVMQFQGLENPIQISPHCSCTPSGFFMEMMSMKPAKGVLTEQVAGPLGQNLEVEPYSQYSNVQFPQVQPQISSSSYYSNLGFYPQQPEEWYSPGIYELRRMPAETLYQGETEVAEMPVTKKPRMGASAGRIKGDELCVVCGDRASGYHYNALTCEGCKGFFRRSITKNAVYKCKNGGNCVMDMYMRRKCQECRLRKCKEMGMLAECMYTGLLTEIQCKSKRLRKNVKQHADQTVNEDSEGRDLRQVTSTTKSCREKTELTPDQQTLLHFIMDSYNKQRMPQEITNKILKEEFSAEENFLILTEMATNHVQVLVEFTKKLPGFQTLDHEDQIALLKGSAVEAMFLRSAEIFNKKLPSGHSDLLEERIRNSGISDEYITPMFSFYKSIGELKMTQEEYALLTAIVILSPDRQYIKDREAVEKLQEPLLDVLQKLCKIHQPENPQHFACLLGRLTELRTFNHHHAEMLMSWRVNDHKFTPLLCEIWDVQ
Chain of Hepatocyte nuclear factor 6 (Homo sapiens) (Q9UBC0 whole entry, looked up): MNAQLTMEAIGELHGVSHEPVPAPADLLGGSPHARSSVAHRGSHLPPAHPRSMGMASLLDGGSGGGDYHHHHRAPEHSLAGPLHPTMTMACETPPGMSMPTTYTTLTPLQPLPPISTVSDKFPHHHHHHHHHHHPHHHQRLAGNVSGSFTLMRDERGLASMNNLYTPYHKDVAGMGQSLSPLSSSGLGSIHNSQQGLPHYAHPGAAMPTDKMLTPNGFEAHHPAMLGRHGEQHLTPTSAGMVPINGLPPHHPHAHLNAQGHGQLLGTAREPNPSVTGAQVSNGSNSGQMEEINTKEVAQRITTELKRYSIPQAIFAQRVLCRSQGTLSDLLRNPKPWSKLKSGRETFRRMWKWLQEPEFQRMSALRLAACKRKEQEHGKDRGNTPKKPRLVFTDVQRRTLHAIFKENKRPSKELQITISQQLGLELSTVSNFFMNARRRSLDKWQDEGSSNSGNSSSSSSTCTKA

CC(C)(C)c1ccc(OC(=O)c2ccccc2O)cc1
inactive: [1] | [2] | [3] | [4] | [5] | [6] | [7] | [8] | [9] | [10]

CCc1nccnc1C
inactive: [1] | [2] | [3] | [4] | [5] | [6] | [7] | [8] | [9]

C=CC(=O)OCC(Br)CBr (stereo not given)
active: [1] 65.3 µM | [3] 100 µM | [8] 155 µM
inactive: [2] | [4] | [5] | [6] | [7] | [9]

O=P(O)(O)Oc1ccccc1
inactive: [1] | [2] | [3] | [4] | [5] | [6] | [7] | [8] | [9]

FC(F)=C(F)OC(F)(F)C(F)(F)C(F)(F)F
inactive: [1] | [2] | [3] | [4] | [5] | [6] | [7] | [8] | [9] | [10]

C=CC(=O)OCCOC1C2CCC1C1CC=CC12 (stereo not given)
inactive: [1] | [2] | [3] | [4] | [5] | [6] | [7] | [8] | [9]

OCCN(CCO)c1ccccc1
inactive: [1] | [2] | [3] | [4] | [5] | [6] | [7] | [8] | [9]

O=S(=O)(O)c1cc(S(=O)(=O)O)c2ccc3c(S(=O)(=O)O)cc(S(=O)(=O)O)c4ccc1c2c43
inactive: [1] | [2] | [3] | [4] | [5] | [6] | [7] | [8]

O=C(O)c1cc2ccccc2nc1C(=O)O
inactive: [1] | [2] | [3] | [4] | [5] | [6] | [7] | [8] | [9] | [10]

CCCCCCCCCCCCCCCC[N+](C)(C)CC
inactive: [1] | [2] | [4] | [5] | [6] | [7] | [8]
active: [3] 9.27 µM | [9] 8.94 µM

CC(C)(c1cc(Br)c(OCCO)c(Br)c1)c1cc(Br)c(OCCO)c(Br)c1
inactive: [5] | [10]
active: [1] 7.14 µM | [2] 44.2 µM | [3] 7 µM | [4] 22.9 µM | [6] 6.89 µM | [7] 42.2 µM | [8] 21.5 µM | [9] 18.4 µM

OCCc1ccncc1
inactive: [1] | [2] | [3] | [4] | [5] | [6] | [7] | [8] | [9]

C=CC=CC=CCCCCC
inactive: [2] | [3] | [4] | [5] | [6] | [7] | [8] | [9]
active: [1] 40.4 µM

CCCCNc1ccc(NCCCC)c2c1C(=O)c1ccccc1C2=O
inactive: [1] | [2] | [3] | [4] | [5] | [6] | [7] | [8]

CC[C@H]1OC(=O)[C@H](C)[C@@H](O[C@H]2C[C@@](C)(OC)[C@@H](O)[C@H](C)O2)[C@H](C)[C@@H](O[C@@H]2O[C@H](C)C[C@H](N(C)C)[C@H]2O)[C@](C)(O)C[C@@H](C)C(=NOCOCCOC)[C@H](C)[C@@H](O)[C@]1(C)O
inactive: [1] | [2] | [3] | [4] | [5] | [6] | [7] | [8] | [9]

C=C[C@](C)(O)CC[C@@H]1[C@@]2(C)CCCC(C)(C)[C@@H]2CC[C@@]1(C)O
inactive: [1] | [2] | [3] | [4] | [5] | [6] | [7] | [8] | [9] | [10]

CO[Si](CCC1CCC2OC2C1)(OC)OC (stereo not given)
inactive: [1] | [2] | [3] | [4] | [5] | [6] | [7] | [8] | [9] | [10]

C1=CCCC1
inactive: [1] | [2] | [3] | [4] | [5] | [7] | [8] | [9]
active: [6] 48.6 µM

CCCCCc1ccc(Cl)cc1
inactive: [1] | [2] | [3] | [4] | [5] | [6] | [7]

CCCCCCCCCCc1ccccc1
inactive: [1] | [2] | [3] | [4] | [5] | [6] | [7] | [8] | [9]

CCc1c(C(=O)O)c(=O)cnn1-c1ccc(Cl)cc1
inactive: [1] | [2] | [3] | [4] | [5] | [6] | [7] | [8] | [9]

CC(C)c1ccc2c(C(C)C)cc(C(C)C)c(S(=O)(=O)O)c2c1
active: [9] 21.1 µM
inactive: [1] | [2] | [3] | [4] | [5] | [6] | [7] | [8]

O=C(O)c1cc(Cl)cc([N+](=O)[O-])c1Cl
inactive: [1] | [2] | [3] | [4] | [5] | [6] | [7] | [8] | [9] | [10]

O=C1CCCCCCCCCCCCCCCO1
active: [6] 122 µM | [8] 160 µM | [9] 180 µM
inactive: [1] | [2] | [3] | [4] | [5] | [7] | [10]
